Where “and” joins values, the source holds several entries; their conditions need not be identical. Equal entries are not always repeated. Results filed as inconclusive are left out. Calls of active or inactive are those of the source. Calls follow the shape of the dose curve; as a rule, active = well fitted inhibition curve with a large enough effect; inconclusive = small, poorly fitted or top-dose-only effect; inactive = flat fitted curve, though single readings scatter. Non-standard residues stand in square brackets, D forms with d. Residues, ends and D or L forms follow the SMILES beside them. *: point of attachment. Nva = CCC[C@H](N)C(=O)O; Cbz = O=C(OCc1ccccc1)*
The compounds below were run on HaCat (assay: Cytotoxic Profiling of Annotated Libraries Using Quantitative High-Throughput Screening (AID 1296008; also: nearly all actives have a fitted effect of over 60% in size)). Details: Five cell lines viability, CellTiter-Glo ATP luminescence, 48-72 h; max response: hits give low values.
Method in brief: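 Cells exposed to compounds for 48 or 72 hr at 37 degrees Celsius. Viability read as ATP-coupled luminescence with CellTiter-Glo after 10 min at room temperature.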
% is scaled to controls: 0 for no effect and ±100 for the full control effect; potency is read from the fitted curve at half-maximal effect.

**Q.** `CC(C)(O)Cn1c(NC(=O)c2ccc(-c3cn[nH]c3)s2)nc2cc(CN3CCOCC3)ccc21` was tested. Which Potency did it give?
**A.** 1.32 µM (active)

**Q.** For `C[C@@H]1C(=O)O[C@H]2CC34[C@H]5C[C@@H](C(C)(C)C)C36[C@H](OC(=O)[C@@H]6O)O[C@@]4(C(=O)O5)[C@]21O` (stereo partly specified), which outcome is on record?
**A.** inactive

**Q.** For `C=CC(=O)Nc1cccc(Nc2nc(NC3CCC(N(C)C)CC3)nc3c2ncn3C(C)C)c1` (stereo unspecified), which Potency is on record?
**A.** 7.43 µM (active)

**Q.** Which outcome does the source give for `O=C1NC(O)CCN1[C@@H]1O[C@H](CO)[C@H](O)[C@H]1O` (stereo partly specified) here?
**A.** inactive

**Q.** With `CC1=C(C(=O)Nc2cc3cn[nH]c3cc2F)C(c2ccc(Cl)cc2F)N=C(c2ccnc(Cl)c2)N1` (stereo unspecified) as the compound, how does the max response read?
**A.** -46.1% (inactive)

**Q.** Which Potency does the source give for `N#Cc1ccc(COC[C@H]2O[C@@H](n3c(NCc4ccc(Cl)c(Cl)c4)nc4c(N)ncnc43)[C@@H](O)[C@@H]2O)cc1` here?
**A.** 11.8 µM (active)

**Q.** `N#Cc1cc(NC(=O)Nc2nnc(-c3ccncc3)s2)ccc1-c1cn[nH]c1` was tested. Which outcome did it give?
**A.** inactive

**Q.** For `Cc1cnc(NC(=O)Nc2cc(Br)c(C)cc2OC[C@@H]2CNCCO2)cn1`, which max response is on record?
**A.** 1.25% (inactive)

**Q.** How did the Potency turn out when `N#CNC(=NCCCCCCOc1ccc(Cl)cc1)Nc1ccncc1` was run?
**A.** 0.0209 µM (active)

**Q.** Which max response does the source give for `COc1ccc(C[C@@H](C)[C@@H](C)Cc2ccc(OC)c(OC)c2)cc1OC` here?
**A.** 3.58% (inactive)

**Q.** With `CCc1nc(-c2cccc(C)c2)c(-c2ccnc(NC(=O)c3ccccc3)c2)s1` as the compound, how does the max response read?
**A.** -12.8% (inactive) and -8.84% (inactive)

**Q.** With `N#CC(=C(O)c1ccc(Cl)cc1Cl)c1nc2cc(Cl)ccc2c(=O)[nH]1` as the compound, how does the max response read?
**A.** 4.62% (inactive)

**Q.** Which max response does the source give for `CN(C)CC[C@H](c1ccc(Cl)cc1)c1ccccn1` here?
**A.** -31.9% (inactive)

**Q.** `CON=C(C(=O)N[C@@H]1C(=O)N2C(C(=O)O)=C(Cn3ccc(=N)n3CCO)CS[C@H]12)c1csc(N)n1` was tested. Which max response did it give?
**A.** 4.51% (inactive)

**Q.** With `CCN(C(=O)c1c(O)c2c(Cl)cccc2n(C)c1=O)c1ccccc1` as the compound, how does the outcome read?
**A.** inactive

**Q.** Which max response does the source give for `COc1ccc(C=Cc2cc(OC)c(OC)c(OC)c2)cc1NC(=O)[C@H](N)CO` here?
**A.** 4.22% (inactive)

**Q.** `O=C(O)CCCCCC(=O)NN=C1CCCC1` was tested. Which max response did it give?
**A.** 0.832% (inactive)

**Q.** How did the outcome turn out when `Cn1cc(C=CC(=O)c2cccc(F)c2)cc1C=CC(=O)NO` was run?
**A.** inactive

**Q.** For `Nc1ccn(C2CO[C@H](CO)O2)c(=O)n1` (stereo partly specified), which max response is on record?
**A.** 1.07% (inactive)

**Q.** Which outcome does the source give for `CC1(C)CC(O)CC(C)(C)N1[O]` here?
**A.** inactive

**Q.** With `CC[C@H](CC[C@@H](C)[C@H]1CC[C@H]2[C@@H]3CC=C4C[C@@H](O)CC[C@]4(C)[C@@H]3CC[C@]12C)C(C)C` as the compound, how does the max response read?
**A.** 4.34% (inactive)

**Q.** Which Potency does the source give for `Cn1cc(CNCC2CCN(c3ncc(C(=O)NO)cn3)CC2)c2ccccc21` here?
**A.** 0.662 µM (active)

**Q.** For `C=C(C)[C@@H]1CC[C@]2(C(=O)O)CC[C@]3(C)[C@H](CC[C@@H]4[C@@]5(C)CC[C@H](O)C(C)(C)[C@@H]5CC[C@]43C)[C@@H]12`, which max response is on record?
**A.** 1.59% (inactive)

**Q.** For `CCC[C@@H](C=O)NC(=O)[C@H](CC(C)C)NC(=O)[C@H](CC(C)C)NC(=O)OCc1ccccc1` (Cbz-Leu-Leu-[Nva]-aldehyde), which Potency is on record?
**A.** 9.35 µM (active)

**Q.** How did the max response turn out when `CN(CC(=O)N(Cc1ccc(C2CCCCC2)cc1)c1ccc(C(=O)O)c(O)c1)S(=O)(=O)c1c(F)c(F)c(F)c(F)c1F` was run?
**A.** -3.31% (inactive)

**Q.** `CN(C)c1ccc(C(=O)NCCCCCCC(=O)NO)cc1` was tested. Which Potency did it give?
**A.** 4.69 µM (active)

**Q.** With `Cc1ncc(-c2ccnc(Nc3ccc(S(C)(=O)=O)cc3)n2)n1C(C)C` as the compound, how does the Potency read?
**A.** 8.33 µM (active) and 5.8 µM (active)

**Q.** How did the outcome turn out when `N#Cc1c(NC(=O)c2cccc3ccccc23)sc2c1CCCC2` was run?
**A.** inactive

**Q.** How did the max response turn out when `CC(C)(C)[N+]([O-])=Cc1ccc(S(=O)(=O)O)cc1S(=O)(=O)O` was run?
**A.** -17.9% (inactive)

**Q.** For `c1coc(CNc2ncnc3nc[nH]c23)c1`, which outcome is on record?
**A.** inactive

**Q.** For `COc1cccc2c1C(=O)c1c(O)c3c(c(O)c1C2=O)C[C@@](O)(C(=O)CO)C[C@H]3O[C@H]1C[C@H](N)[C@H](O)[C@H](C)O1`, which Potency is on record?
**A.** 0.264 µM (active)

**Q.** With `COc1cc(C(C)C)c(Oc2cnc(NC(CO)CO)nc2N)cc1I` as the compound, how does the max response read?
**A.** -12.7% (inactive)

**Q.** For `CCOC(=O)N1CCN([N+]([O-])=NOc2ccc([N+](=O)[O-])cc2C#N)CC1`, which max response is on record?
**A.** -20.9% (inactive)

**Q.** How did the max response turn out when `Cc1onc(-c2ccccc2)c1C(=O)N[C@@H]1C(=O)N2[C@@H](C(=O)O)C(C)(C)S[C@@H]12` was run?
**A.** -5.57% (inactive)

**Q.** `COc1ccc(C(C)=O)c(O)c1` was tested. Which max response did it give?
**A.** -4.96% (inactive)

**Q.** How did the max response turn out when `Cc1cc(C(=O)NOCCO)c(Nc2ccc(I)cc2F)n(C)c1=O` was run?
**A.** -66.6% (inactive)

From PubChem BioAssay (NCATS)
